# The panel holds about 83,000 compounds, 20% with a hit somewhere; the sample as a whole holds those more often.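 Testing used 96-well plates and a 48-hour single-concentration exposure. Example: -40 means 40% of the starting cells died.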 Activity calls are given as the source filed them. Rule for the calls: active = growth percent below 10; inactive = the rest.
# System: KM12 colon
# Experiment: NCI-60 one-dose screen, 48 h (100 = growth as untreated, 0 = no growth, -100 = all killed)
# Settings: 10 µM unless noted
row,Compound,growth
1,CC1(C)NCCC[C@]2(C)[C@H]3CC[C@@H]4[C@H]5[C@H](C(=O)/C=C/c6ccco6)CC[C@]5(CO)CC[C@@]4(C)[C@]3(C)CC[C@@H]12,82.9% (inactive)
2,CCCCCCNC(=O)Oc1ccc(/C(=C(\C)c2ccccc2)c2ccc(OCCCN(C)C)cc2)cc1,74.3% (inactive)
3,Cc1ccc(-n2nc3c(c(C#N)c2=O)CC(c2ccccc2[N+](=O)[O-])C([N+](=O)[O-])=C3O)cc1 (stereo not drawn),82.3% (inactive)
4,CN1CCN(CCNc2nccc(-c3c(-c4cccc(O)c4)nc4sccn34)n2)S1(=O)=O,34.4% (inactive)
5,NC(=NCCCOc1ccc(F)cc1)Nc1ccc(Cl)cc1,76.7% (inactive)
6,Cc1cc(Cl)nc(N(CCNc2ccnc3cc(Cl)ccc23)Cc2ccccn2)n1,64.1% (inactive)
7,COc1ccc(-c2cnc3c(-c4cccc5cnccc45)cnn3c2)cc1,63.1% (inactive)
8,CCOC(=O)c1cc(C#N)n2ccc3ccccc3c12,100% (inactive)
9,N#CC(C(=O)/C(=N/NC(=O)c1ccccc1O)C(C#N)c1ccccc1)c1ccccc1 (stereo not drawn),46.5% (inactive)
10,N#C/C(=C\c1cccc(C#N)c1)c1ccccc1,102% (inactive)
11,Cc1nc2ccc(Cl)cn2c1-c1nnc(SCc2ccc([N+](=O)[O-])cc2)o1,72.9% (inactive)
12,CCN(CC)CCn1c(=O)c2cc(OC)c(OC)cc2c2ccc3cc4c(cc3c21)OCO4,41.9% (inactive)
13,COc1ccc2nc(-c3ccc(-c4noc(-c5cc(OC)c(OC)c(OC)c5)n4)cc3)[nH]c2c1,55.4% (inactive)
14,CC(C)(C)[Si](C)(C)OC1[C@@H](O[Si](C)(C)C(C)(C)C)[C@@H](CNC(=O)NC(=O)CCl)O[C@H]1n1cnc2c(NC(=O)Nc3ccccc3)ncnc21 (stereo partly drawn),-79.4% (active)
15,O=C1C=CC(=O)N1c1cccc(Cl)c1,104% (inactive)
16,O=C(O)c1ccc2c(c1)C(=O)N(Cc1ccccc1)C2=O,104% (inactive)
17,O=C(Cc1ccccc1)NNc1nc(Cl)nc(N2CCN(C(c3ccccc3)c3ccccc3)CC2)n1,97.5% (inactive)
18,O=C(/C=C/c1c(-c2ccc(Cl)cc2)nn(-c2ccccc2)c1C(F)(F)F)c1ccc(Cl)cc1,84.8% (inactive)
19,O=C1Nc2ccccc2/C1=C\c1c(-c2ccc(F)cc2)nc2ccccn12,46.3% (inactive)

row,Compound,growth
1,COc1cc(C2C3=C(COC3=O)N(CCO)c3cc4c(cc32)CCC4)cc(OC)c1OC (stereo not drawn),-16.9% (active)
2,CC(c1ccccc1)C(C(=O)c1ccccc1)c1ccccc1 (stereo not drawn),104% (inactive)
3,C#Cc1cccc(NC(=O)Nc2cccc(NC(=O)CCl)c2)c1,32.9% [8.25 µM] (inactive)
4,COc1cc(-c2cc(-c3ccc(N(C)C)cc3)nc(N3CCOCC3)c2C#N)cc(OC)c1OC,28.3% (inactive)
5,Cc1nc2sccn2c1-c1cn2ccsc2n1,64.1% (inactive)
6,C=CCn1c(-c2ccc(-c3nc4ccc(C)cc4[nH]3)cc2)n[nH]c1=S,105% (inactive)
7,COc1cc(CC(=O)n2ncc3ccc(N)cc32)cc(OC)c1OC,82.6% (inactive)
8,COC(=O)C(CC=O)C(=O)C(=O)Nc1cccc(C(F)(F)F)c1 (stereo not drawn),100% (inactive)
9,CCNc1nc2ccc(Nc3ccnc4cc(Cl)ccc34)cc2[nH]1,67% (inactive)
10,Cc1cc2c(c(C)c1Cl)C(=O)/C(=C/c1ccc(O)c(O)c1)O2,109% (inactive)
11,O=C1/C=C/[C@@H](O)[C@@H]2C[C@@H](O)C[C@H]2/C=C/CCC[C@H](CCc2cccc3ccccc23)O1,-37.9% (active)
12,COc1cc2c(cc1OC)C(=O)/C(=C/c1cc(C)c(O)c(C)c1)S2,26.2% (inactive)
13,Cc1ccc(-n2c3c(c(-c4ccccc4)c2-c2ccccc2)C2=NCCN2C=N3)cc1,90.5% (inactive)
14,NS(=O)(=O)c1ccc(CCn2c(SCC(=O)c3ccc(Cl)cc3)nc3ccccc3c2=O)cc1,102% (inactive)
15,COc1cc(NC(=O)CSc2nc3ccc(C)cc3c(=O)n2Cc2ccccc2)cc(OC)c1OC,57.9% (inactive)
16,CN1[C@@H]2CC[C@H]1/C(=C\c1ccccc1)C(=O)/C2=C/c1ccccc1,20.7% (inactive)
17,Cc1ccc(C(=O)/C(=C/c2ccc([N+](=O)[O-])cc2)SCc2ccc(Cl)cc2)cc1,44.8% (inactive)
18,CSc1nc2sc3cccc(Cl)c3n2c(=N)c1C#N,101% (inactive)
19,Cc1c2cc[nH]c(=O)c2c(C)c2c1[nH]c1cc(OCCN3CCN(C)CC3)ccc12,8.55% (active)

# — PubChem BioAssay (NCI)
